Sfp inh – inhibitors of Bacillus subtilis Sfp phosphopantetheinyl transferase. Q9F4F7. Biochemical Sfp PPTase activity, qHTS. Potency, µM, inactives show largest response in the series, negative = inhibition, most hits filed as inhibitors. 310,000 tested, 3.5% active;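 also: the enzyme is Sfp with the accession as filed and its product quenches rhodamine fluorescence; 0% = enzyme reaction without inhibitor and -100% = no enzyme wells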
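Reaction rates are the 30-min fluorescence difference (ex 525, em 598 nm) in wells containing 15 nM Sfp, 5 uM rhodamine-CoA and 12.5 uM BHQ-2-YbbR at pH 7.6 with 10 mM MgCl2.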
GLS inhibitor – blocks human kidney-isoform glutaminase activity; O94925; GLS enzymatic activity, qHTS titration; Potency, µM (doses to about 45.5 µM), inactives show at the highest dose activity change, negative = inhibition, hits mostly inhibitors; 410,000 tested, 0.21% active
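Read-out is an Amplex red fluorescence increase coupled through glutamate oxidase and HRP, measured before and after 30 min room-temperature incubation. hKGA is in 45 mM KH2PO4 (pH 8.2) with 0.02% Tween-20; glutamine added as 1mM solution.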
TrxR1 inh – blocks rat thioredoxin reductase 1; O89049; recombinant rTrxR1, NADPH fluorescence consumption, selenite substrate; Potency, µM (highest dose often 114 µM), without a hit: top-dose activity change, negative = inhibition, hits mostly inhibitors; 390,000 tested, 1% active; also: nearly all actives have a fitted effect of over 65% in size
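Rat TrxR1 (90 nM in the dispensed reagent) was pre-reduced with 400 uM NADPH for 5 min at room temperature, then incubated with compound for 15 min. After 400 uM selenite was added, NADPH fluorescence (Ex 340/Em 450 nm) was followed for 8 min.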
GCN5L2 inh – GCN5L2 (KAT2A) acetyltransferase inhibition; Q92830; GCN5L2 HAT assay, ThioGlo1 CoA-SH fluorescence; Potency, µM (titrated, usually from 58.9 µM), for inactives: top-dose activity change, negative = inhibition, actives largely listed as inhibitors; 390,000 tested, 0.21% active; AID 504327
Target sequence (Q92830 whole entry, looked up): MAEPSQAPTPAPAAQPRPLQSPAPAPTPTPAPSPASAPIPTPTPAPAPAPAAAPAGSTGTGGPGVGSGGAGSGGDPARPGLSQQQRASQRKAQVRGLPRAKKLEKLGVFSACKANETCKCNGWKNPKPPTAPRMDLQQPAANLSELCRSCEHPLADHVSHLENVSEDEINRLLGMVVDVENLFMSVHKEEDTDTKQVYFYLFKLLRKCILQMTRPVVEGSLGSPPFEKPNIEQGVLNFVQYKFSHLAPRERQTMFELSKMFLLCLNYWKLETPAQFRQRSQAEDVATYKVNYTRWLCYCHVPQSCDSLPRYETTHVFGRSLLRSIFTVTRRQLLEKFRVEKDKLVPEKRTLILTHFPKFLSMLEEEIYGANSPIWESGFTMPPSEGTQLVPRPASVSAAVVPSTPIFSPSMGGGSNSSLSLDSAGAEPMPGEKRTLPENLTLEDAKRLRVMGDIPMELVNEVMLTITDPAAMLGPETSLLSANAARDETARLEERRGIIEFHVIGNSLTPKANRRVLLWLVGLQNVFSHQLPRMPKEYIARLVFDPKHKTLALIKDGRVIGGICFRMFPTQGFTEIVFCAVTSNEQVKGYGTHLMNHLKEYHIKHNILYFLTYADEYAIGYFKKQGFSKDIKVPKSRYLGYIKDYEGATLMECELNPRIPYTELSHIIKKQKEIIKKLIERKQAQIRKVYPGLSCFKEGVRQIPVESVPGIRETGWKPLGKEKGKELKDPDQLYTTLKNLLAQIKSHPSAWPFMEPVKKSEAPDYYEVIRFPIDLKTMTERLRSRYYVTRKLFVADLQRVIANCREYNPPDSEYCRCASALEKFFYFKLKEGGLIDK
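Enzyme at 20nM final was mixed with library compounds for 15 min at room temperature. Peptide H3(1-25) at 75uM, acetyl-CoA at 70uM and ThioGlo1 at 50uM were then added. Plates were read immediately and after 20 min (Ex340nm/Em540nm).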
TrxR1 substrate – rat thioredoxin reductase 1 substrate activity | O89049 | purified TrxR1 substrate turnover, NADPH consumption readout | 390,000 tested, 0.01% active | Potency, µM (doses to about 114 µM), for the others: at the highest dose activity change, negative = substrate turnover; also: nearly all actives have a fitted effect of over 50% in size
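Rat TrxR1, dispensed at 90 nM, was prereduced with 400 uM NADPH (final) for 5 min at ~22 deg C, then incubated with compound 15 min before 400 uM selenite. A first-read NADPH fluorescence drop versus no-compound background flagged substrates.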
VDR inhibitor – inhibitors of human vitamin D receptor; 400,000 tested, 0.93% active; Potency, µM, without a hit: max response, negative = inhibition, most hits filed as inhibitors; P11473; AID 504847; VDR-SRC2-3 peptide fluorescence polarization, 2 h
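Signal is fluorescence polarization, reporting how far test compounds block the interaction of VDR with the SRC2-3 coregulator peptide after a 2 h room-temperature incubation.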
* = called active by the depositor; u = inconclusive; x = no result given; ! = not confirmed by another sample; [ ] = dose if it differs, or a comment. Rows were chosen to be rich in hits. Some 3.8% of all compounds tested hit in one or more screens of this group. Calls follow the shape of the dose curve; as a rule, active = well fitted curve in the direction sought with a large enough effect; inconclusive = small, poorly fitted or top-dose-only effect, or another doubt; inactive = no such curve, though single readings can be large; an effect the other way counts as inactive or inconclusive. Unless noted, % is scaled to controls: 0 for no effect and ±100 for the full control effect; potency is read from the fitted curve at half-maximal effect.

SMILES	Sfp inh	GLS inhibitor	TrxR1 inh	GCN5L2 inh	TrxR1 substrate	VDR inhibitor
Cc1ccc(S(=O)(=O)c2c(C)cc(C)nc2Cl)c(C)c1	6%	13µM*	7%	-2%	-3%	-3%
O=C(CN1C(=O)COc2ccc(S(=O)(=O)N3CCCC3)cc21)N1CCN(c2ccccc2F)CC1	x	-6%	8%	-3%	5%	2%
c1ccc(C2=Nn3c(nnc3-c3ccco3)SC2)cc1	50µM*	-3%	15%	-9%	1%	-2%
COc1cc2c(cc1NC(=O)CSc1ccccn1)oc1ccccc12	45µM*	4%	2%	-3%	-6%	-1%
CN(C)C(=S)Nc1ccc2c(c1)OCO2	22µM*	-2%	-12%	-9%	-4%	-8%
O=C(CSc1nnc(CNc2ccc(F)cc2)n1Cc1ccco1)NC1CC1	56µM*	25%	u	-2%	5%	-1%
CCC1(C)Cc2c(C#N)c(N)sc(=S)c2CO1 (stereo not drawn)	13µM*	28%	u	-14%	-13%	3%
CC(=C1C(=O)c2ccccc2C1=O)N1CCN(Cc2ccccc2)CC1	-18%	10%	-29%	-2%	7%	-20%
CC1(C)CC(=O)c2cc(OCC(=O)NCCCN3CCN(c4ccccc4F)CC3)ccc2O1	19%	-1%	23%[57.1 µM]	2%	23%[57.1 µM]	-2%
CCC(=O)NC(Nc1sc2c(c1C(=O)OC)CCC2)C(Cl)(Cl)Cl (stereo not drawn)	20µM*	7%	-8%	-14%	-3%	-18%
CCOC(=O)N1CCN(C(=O)Nc2sc3nc4n(c(=O)c3c2C)CCC(C)CC4)CC1 (stereo not drawn)	-10%	-8%	28µM*	-10%	6%	-11%
CCN(CC)c1ccc(N=Cc2ccccc2[N+](=O)[O-])cc1	50µM*	23%	71µM*	-11%	-17%	u
Cn1c(N)c(C(=O)/C=C/c2ccccc2)c(=O)[nH]c1=O	50µM*	-5%	-10%	29%	-13%	20%
COC(=O)C1=NN(C(=O)c2ccc(C)cc2)C(O)(c2ccc(Cl)cc2)C1 (stereo not drawn)	6%	32%	1%	13%	1%	-15%
CC(/C=N/NC(=O)Cn1cnc2c1c(=O)n(C)c(=O)n2C)=C\c1ccco1	40µM*	0%	-10%[57.1 µM]	-7%	-5%[57.1 µM]	-9%
CC(=O)Oc1ccc2occ(/C=N/c3cc(=O)[nH]c(=S)[nH]3)c(=O)c2c1	-28%	3%	-11%	-9%	-15%	28µM*
CC(=O)C1=C(O)C(=O)N(C)C1c1ccccc1[N+](=O)[O-] (stereo not drawn)	71µM*	10%	-22%	-3%	12%	u
O=C(O)C1CC(c2ccccc2)=Nc2ccccc2S1 (stereo not drawn)	19%	-9%	9%	-6%	7%	-18%
Cc1ccc(NCCC(=O)c2ccc(Cl)cc2)cc1C	18%	2%	50µM*	0%	14%	-14%
O=C1C(=O)N(CCN2CCOCC2)C(c2ccccn2)/C1=C(/O)c1ccccc1 (stereo not drawn)	56µM*	5%	18µM*	-10%	-5%	-19%
Cc1ccc(C(c2ccc(C)o2)c2cccc([N+](=O)[O-])c2O)o1	u	9%	-7%	-4%	1%	9%
S=C1NCN(Cc2ccco2)CN1CCc1ccccc1	8%	0%	5%	1%	5%	-15%
CCOC(=O)C1=C(C)NC(=O)NC1c1cccs1 (stereo not drawn)	3%	-1%	23%	-2%	6%	10%
COc1ccc(Cc2nc(=S)[nH][nH]2)cc1Br	35µM*	-4%	-10%[57.1 µM]	u	5%[57.1 µM]	-11%
COc1ccc(OC)c(S(=O)(=O)NCCCc2ccccc2)c1	4%	-1%	22%	-1%	1%	-7%
NC1=C(Br)C(=O)c2ncccc2C1=O	x	0%	-20%[11.4 µM]	x	6%[11.4 µM]	u
Cc1nc(-c2ccc(O)c(O)c2)cs1	56µM*	11µM*	4%	-7%[0.501 µM]	5%	-10%

Screening results (PubChem)
